This is an account of results in ChEMBL document CHEMBL1201862, “PubChem BioAssay data set” (2004).

The structures appear in SMILES notation. About 1,900 (0.47%) of roughly 400,000 compounds were called active. Another 14% or so got no clear call; they are omitted. No rule for the calls is given here. The entries come from a sample that favours actives as a whole.

The target of the experiment is Ataxin-2 (Homo sapiens) (UniProt Q99700). In words: qHTS for Inhibitors of ATXN expression. It is filed as functional.
Chain of Ataxin-2 (Homo sapiens) (Q99700 whole entry): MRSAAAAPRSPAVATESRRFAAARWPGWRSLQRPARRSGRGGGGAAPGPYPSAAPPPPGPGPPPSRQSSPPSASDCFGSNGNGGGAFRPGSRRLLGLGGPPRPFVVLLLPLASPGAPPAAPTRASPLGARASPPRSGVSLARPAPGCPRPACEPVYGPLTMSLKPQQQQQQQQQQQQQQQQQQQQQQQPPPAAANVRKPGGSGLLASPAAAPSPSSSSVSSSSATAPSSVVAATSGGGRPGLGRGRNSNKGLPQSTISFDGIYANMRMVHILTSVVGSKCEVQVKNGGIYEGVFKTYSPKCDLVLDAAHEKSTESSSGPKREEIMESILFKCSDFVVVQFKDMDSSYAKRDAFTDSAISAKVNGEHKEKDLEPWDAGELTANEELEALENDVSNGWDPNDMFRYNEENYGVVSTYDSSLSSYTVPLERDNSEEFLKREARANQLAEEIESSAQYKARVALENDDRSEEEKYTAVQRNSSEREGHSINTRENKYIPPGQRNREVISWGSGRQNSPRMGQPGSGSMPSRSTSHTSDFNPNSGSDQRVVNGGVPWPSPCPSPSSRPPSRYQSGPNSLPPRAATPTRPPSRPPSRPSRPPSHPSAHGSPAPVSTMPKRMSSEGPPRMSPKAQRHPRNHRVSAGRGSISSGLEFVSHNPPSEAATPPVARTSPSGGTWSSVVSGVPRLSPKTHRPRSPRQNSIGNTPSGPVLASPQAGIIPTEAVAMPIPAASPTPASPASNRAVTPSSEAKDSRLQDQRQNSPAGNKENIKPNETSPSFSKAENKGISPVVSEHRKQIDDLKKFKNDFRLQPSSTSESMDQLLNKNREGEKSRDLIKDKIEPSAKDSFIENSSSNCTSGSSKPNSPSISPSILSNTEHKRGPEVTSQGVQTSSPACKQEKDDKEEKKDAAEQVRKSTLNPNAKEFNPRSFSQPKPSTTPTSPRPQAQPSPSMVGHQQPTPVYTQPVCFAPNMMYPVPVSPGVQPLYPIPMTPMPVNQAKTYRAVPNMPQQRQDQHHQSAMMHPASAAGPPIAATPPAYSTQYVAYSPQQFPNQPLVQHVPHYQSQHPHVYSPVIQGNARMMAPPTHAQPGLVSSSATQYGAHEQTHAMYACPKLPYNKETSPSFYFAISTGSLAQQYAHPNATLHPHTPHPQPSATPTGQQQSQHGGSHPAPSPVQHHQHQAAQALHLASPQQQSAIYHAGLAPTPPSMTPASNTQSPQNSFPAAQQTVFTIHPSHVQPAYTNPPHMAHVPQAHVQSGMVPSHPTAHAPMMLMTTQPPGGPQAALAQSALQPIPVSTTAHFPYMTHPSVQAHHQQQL
For the molecule `Nc1c2c(nc3ccccc13)CCN(Cc1ccccc1)C2`, the Potency entry is “inactive”.

Consider `CCCC[C@@H](C)C[C@@H](C)C(=O)N(C)[C@@H](CC(C)C)C(=O)N[C@H](C(=O)N(C)[C@H](C(=O)N1C[C@@H](O)C[C@H]1C(=O)N1C(=O)C=C[C@@H]1C)C(C)C)C(C)OC(C)=O` (some centres not stated), for which the Potency was 10 µM (active).

`CCCN1CCc2cccc3c2[C@H]1Cc1ccc(O)c(O)c1-3`: the Potency is 35.5 µM (active).

As to `O=c1ccc2cc(O[C@@H]3O[C@@H](CO)[C@H](O)[C@@H](O)[C@@H]3O)c(O)cc2o1`, the Potency entry is “inactive”.

As for `CCOc1ccc(NS(=O)(=O)c2ccc(Cl)c(NN=C3C(=O)NC(=S)NC3=O)c2)cc1Br`, the Potency is 28.2 µM (active).

Take `O=C1NC(=O)C(=CNc2cc(F)cc(F)c2)C(=O)N1`: the Potency entry is “inactive”.

Take `CN1CC[C@@]2(C)c3cc(O)ccc3N(C)C12` (some centres not stated): the Potency was 28.2 µM (active).

On to `CC(=O)OC(C)(C)/C=C/C(=O)[C@](C)(O)[C@H]1[C@H](O)C[C@@]2(C)[C@@H]3CC=C4[C@H](C[C@H](O)C(=O)C4(C)C)[C@]3(C)C(=O)C[C@]12C`, for which the Potency is 39.8 µM (active).

`COP(=O)(OC)c1nc(-c2cccc3ccccc23)oc1NCCc1ccccc1`: the Potency entry is “inactive”.

Turning to `C/C(=C\c1ccc(N(C)C)cc1)[N+](=O)[O-]`, the Potency was 22.4 µM (active).

Take `Nc1c(C(=O)NCCN2CCOCC2)c2nc3ccccc3nc2n1Cc1ccco1`: the Potency entry was “inactive”.

In the case of `O=c1c2ccccc2nc(/C=C/c2ccc(O)cc2)n1-c1ccc(O)cc1`, the Potency result is “inactive”.

On to `CCC(C)NC(=O)c1c(N)n(CCCOC)c2nc3ccccc3nc12` (configuration not stated), for which the Potency result was “inactive”.

As to `CCCCn1c(NC(=O)c2ccc(Br)o2)c(C(=O)OCC)c2nc3ccccc3nc21`, the Potency result was “inactive”.

Consider `COc1ccc(OC)c(CN2CCN(C(=O)Cc3ccccc3)CC2)c1`, for which the Potency entry is “inactive”.

Turning to `O=C(CN1C(=O)CN=C(c2ccccc2)c2ccccc21)Nc1cccc(C(F)(F)F)c1`, the Potency is 31.6 µM (active).

In the case of `C[C@@H]1O[C@H](O[C@@H]2CC[C@@]3(C=O)[C@H]4CC[C@@]5(C)[C@@H](C6=CC(=O)OC6)CC[C@@]5(O)[C@@H]4CC[C@]3(O)C2)C[C@H](O)[C@@H]1O`, the Potency was 3.55 µM (active).

For the molecule `Cc1cccc(C)c1-n1nnnc1C(C1CC1)N1CCC2(CC1)C(=O)NCN2c1ccccc1` (configuration not stated), the Potency was 39.8 µM (active).

Consider `O=C(Cc1cc(=O)oc2cc(O)ccc12)NN=Cc1ccc(N(CCCl)CCCl)cc1`, for which the Potency result is “inactive”.

In the case of `C=C1C(=O)O[C@@H]2C[C@@H](C)[C@@H]3C=CC(=O)[C@@]3(C)[C@@H](O)[C@H]12`, the Potency is 20 µM (active).

On to `CC(C)CNC(=O)c1c(N)n(Cc2ccco2)c2nc3ccccc3nc12`, for which the Potency result is “inactive”.

`CCN(CCCl)c1cc(CN(C)C)cc(NC(=O)c2ccc(C(=O)Nc3cc(CN(C)C)cc(N(CC)CCCl)c3)cc2)c1`: the Potency is 20 µM (active).

As to `CCCCn1c(NS(=O)(=O)c2ccccc2)c(C(=O)OCC)c2nc3ccccc3nc21`, the Potency result is “inactive”.

Turning to `Nc1c(C(=O)NCC2CCCO2)c2nc3ccccc3nc2n1Cc1ccco1` (configuration not stated), the Potency result was “inactive”.

Regarding `Clc1ccc2sc(C3CCNCC3)nc2c1`, the Potency result was “inactive”.

Regarding `O=C(Nc1cccc2ncccc12)c1ccccc1Cl`, the Potency entry was “inactive”.

Turning to `Cc1cc(C=C2C(=O)NC(=S)NC2=O)c(C)n1-c1ccc2c(c1)OCO2`, the Potency is 39.8 µM (active).

Regarding `COc1ccc(S(=O)(=O)Nc2ccccc2OC)cc1NN=C1C(=O)NC(=S)NC1=O`, the Potency is 39.8 µM (active).

Turning to `ClCCN(CCCl)c1ccc(C=Cc2ccncn2)cc1`, the Potency result was “inactive”.

Consider `CCCN=C1C(=O)C2=C(C(O)=C1C)N1CC3NC3[C@@]1(OC)C2COC(N)=O` (some centres not stated), for which the Potency entry was “inactive”.

Regarding `Nc1ccc2c3c(cccc13)-c1ccccc1-2`, the Potency result is “inactive”.

Turning to `COc1ccc(Br)cc1CNCCc1ccc2c(c1)OCO2`, the Potency result is “inactive”.

Take `O=[N+]([O-])c1ccc(N(CCO)CCO)c2c1no[n+]2[O-]`: the Potency is 17.8 µM (active).

On to `O=C(CCN1CCN(c2ccccc2)CC1)c1ccc(Br)cc1`, for which the Potency was 39.8 µM (active).

On to `Oc1nc2ccccc2n1C1CCN(C(c2ccccc2OC(F)(F)F)c2nnnn2-c2ccc3c(c2)OCCO3)CC1` (configuration not stated), for which the Potency was 39.8 µM (active).

Take `CC[N+](C)(CC)CCC[n+]1c(-c2ccccc2)c2cc(N)ccc2c2ccc(N)cc21`: the Potency is 11.2 µM (active).

Consider `Fc1cccc(F)c1CN1CCN(c2ccc(Cl)cc2)CC1`, for which the Potency result is “inactive”.

Take `CCCCNC(=O)c1c(N)n(CCCOC)c2nc3ccccc3nc12`: the Potency result is “inactive”.

As for `COc1cccc(-n2c(/C=C/c3ccc(O)c(O)c3)nc3ccccc3c2=O)c1`, the Potency entry was “inactive”.

With `CCOc1ccc2nc(NN=C3C(=O)NC(=S)NC3=O)sc2c1`, the Potency is 15 µM (active).

`COc1cccc(C(c2nnnn2C2CCCC2)N2CCC3(CC2)C(=O)NCN3c2ccccc2)c1OC` (configuration not stated): the Potency is 39.8 µM (active).

In the case of `Fc1ccc(C2=CCN(C(c3cccs3)c3nnnn3CCc3ccccc3)CC2)cc1` (configuration not stated), the Potency was 39.8 µM (active).

For the molecule `CCCCCCCCn1sccc1=O`, the Potency was 25.1 µM (active).

Take `c1ccc(-c2cc(-c3ccccc3)[n+](-c3ccccc3)c(-c3ccccc3)c2)cc1`: the Potency is 25.1 µM (active).

Regarding `CCOC(=O)c1c(C)n(Cc2ccccc2)c2ccc(OCC(O)CNC(C)(C)C)cc12` (configuration not stated), the Potency is 25.1 µM (active).

On to `CN(C)CC(C(=O)Cc1ccccc1)c1ccccc1` (configuration not stated), for which the Potency was 25.1 µM (active).

`CCCCCn1c(=O)c(C(=O)Nc2ccccc2Cl)c(O)c2ccccc21`: the Potency result was “inactive”.

`COCCNC(=O)c1c(N)n(CCC(C)C)c2nc3ccccc3nc12`: the Potency entry was “inactive”.

Turning to `CC(C)CCNC(=O)c1c(N)n(CC2CCCO2)c2nc3ccccc3nc12` (configuration not stated), the Potency result was “inactive”.

With `C=CCc1ccccc1OCCn1c(C2CC(=O)N(Cc3ccc(F)cc3)C2)nc2ccccc21` (configuration not stated), the Potency was 39.8 µM (active).

Turning to `CC(C)OC(=O)c1c(N)n(CC2CCCO2)c2nc3ccccc3nc12` (configuration not stated), the Potency result was “inactive”.

Turning to `CC[C@@H]1CN2CCc3cc(OC)c(OC)cc3[C@H]2C[C@@H]1C[C@@H]1NCCc2cc(O)c(OC)cc21`, the Potency is 0.0631 µM (active).

With `CN1C(=O)/C(=C/c2cccn2-c2ccc3ccccc3c2)C(=O)NC1=S`, the Potency is 39.8 µM (active).

`O=C1CN=C(c2ccccc2)c2cc(Cl)ccc2N1Cc1ccc(Cl)cc1`: the Potency is 28.2 µM (active).

`COc1ccccc1N1CCN(C(=O)c2cc3c(-c4ccccc4F)nn(C)c3s2)CC1`: the Potency is 35.5 µM (active).

On to `CCCCCCCSc1cc(OC)c(CCN(C)C)cc1OC`, for which the Potency was 39.8 µM (active).

With `C[C@@]12CC[C@H]3[C@@H](CC[C@]4(O)C[C@H](O)CC[C@@]34C=O)[C@]1(O)CC[C@@H]2C1=CC(=O)OC1`, the Potency is 0.708 µM (active).

Consider `CC[n+]1c(C=CN(C)c2ccccc2)sc2ccc(Cl)cc21`, for which the Potency was 17.8 µM (active).

With `Cc1ccc(C(=O)N[C@@H](C)CN2C3=NC[C@H](Cc4ccccc4)N3C[C@H]2Cc2ccc(O)cc2)cc1Br`, the Potency is 22.4 µM (active).

On to `C=CC[N+]1(C)C2CCC1CC(O)C2` (configuration not stated), for which the Potency result is “inactive”.

Take `CCN(CC)c1ccc(N/C=C2\C(=O)NC(=O)N(Cc3ccco3)C2=O)cc1`: the Potency entry is “inactive”.

For the molecule `CCOc1c(Cl)cc(CNC(C)C(O)c2ccccc2)cc1OC` (configuration not stated), the Potency entry was “inactive”.

For `N#Cc1cccc(NC(=O)CSc2nc3c(cc2C#N)N2CCC3CC2)c1`, the Potency result was “inactive”.

Turning to `O=C(c1cccn2c(=O)c3cc(Br)ccc3nc12)N1CCC2(CC1)OCCO2`, the Potency result was “inactive”.

For `CCn1nc(/C=C/c2ccccc2)nc2c(=O)n(C)c(=O)nc1-2`, the Potency is 10.6 µM (active).

In the case of `C[C@@H]1O[C@H](O[C@H]2C[C@@H](O)[C@@]3(CO)[C@H]4[C@@H](O)C[C@]5(C)[C@@H](C6=CC(=O)OC6)CC[C@]5(O)[C@H]4CC[C@]3(O)C2)[C@@H](O)[C@H](O)[C@@H]1O`, the Potency was 0.0891 µM (active).

As to `Oc1nc2ccccc2n1C1CCN(C(CCc2ccccc2)c2nnnn2-c2ccc3c(c2)OCCO3)CC1` (configuration not stated), the Potency was 39.8 µM (active).

In the case of `COc1ccc(Nc2cc(C)c3cc(NC(=O)c4ccccc4Cl)ccc3n2)cc1`, the Potency entry is “inactive”.

In the case of `C=C(C=O)CC1CC(O)[C@]2(C)OC3CC4OC5C[C@]6(C)O[C@]7(C)CCC8OC9C[C@]%10(C)OC%11C(C)=CC(=O)OC%11CC%10OC9C[C@@H](C)C8OC7CC6O[C@]5(C)CC5OC5C4OC3CC2O1` (some centres not stated), the Potency is 1.26 µM (active).

Take `CC(C)(C)C(=O)c1cn(Cc2ccccc2)c2ccccc12`: the Potency result is “inactive”.

`CCOc1c(Cl)cc(CNCCc2c[nH]c3ccccc23)cc1OC`: the Potency is 20 µM (active).

As to `CCOC(=O)[C@]12Cc3ccccc3[C@H]1N(C(C)C)C(=O)c1cc(OC)ccc12`, the Potency is 17.8 µM (active).
